In ChEMBL document CHEMBL4513216, “Probing the Open Global Health Chemical Diversity Library for Multistage-Active Starting Points for Next-Generation Antimalarials” (ACS Infect Dis, 2020):
Screen size: about 69,000 compounds; about 8,600 (12%) showed an effect of 50% or more. Many of the other results were omitted from the sample, so strong results are more common in it than they were.

What follows are compounds tested on Plasmodium berghei (assay: Screen against P. berghei liver stage (PbLuc), transformed with Luciferase, at 10uM). Details: tested at 10 uM.
Assay type: functional, HepG2
`N#Cc1ccc(C(=O)N2CC[C@H]3[C@H]2CCN3CC2CCOCC2)cc1` showed an INHIBITION of -13.4%. `CCNc1cc2c(nn1)CCN(C(=O)c1ccnc(C)n1)C2` was tested, and the INHIBITION was 7.75%. In the case of `NC(=O)Nc1ccc(C(=O)NCCn2cccc2)cc1`, the INHIBITION is reported as 57.1%. With `CN(C)C(=O)N1CCN(C(=O)c2cccc(Cl)c2)CC2(CNC(=O)C2)C1` (stereo not drawn) the INHIBITION was 79.6%. For `Cc1nc(C)n(CC2CN(Cc3cccc(C#N)c3)CCO2)n1` (stereo not drawn), the INHIBITION was 10.5%. With `CN1CCCN(C(=O)c2ccnn2-c2ccc3ccccn23)CC1` the INHIBITION was 53.9%. `CN(Cc1ccc2c(c1)OCO2)C(=O)c1ccc(C2CCCNC2)cc1` (stereo not drawn) showed an INHIBITION of -26.5%. For `NC(=O)NC(=O)CCN1CCC(C(=O)c2cc(F)ccc2F)CC1`, the INHIBITION was 40.5%. With `O=C(c1cc[nH]n1)N1CCOCC2(C1)CN(c1ccccc1)C(=O)CO2` (stereo not drawn) the INHIBITION was -14.2%. Work on `CC(C)OCCCNC(=O)CN1CCN(c2nccs2)CC1` yielded an INHIBITION of -20.5%. Compound `CN(C)C(=O)C1(CCCc2ccccn2)CCN1Cc1nccn1C` (stereo not drawn) has an INHIBITION of 5.34%. `COc1ccc(OC)c(-n2cnnc2CN)c1` was tested, and the INHIBITION was 45.7%. `CCCc1nnc(NC(=O)Cc2c(C)nc(C)[nH]c2=O)s1` was tested, and the INHIBITION was 16.585%. With `c1ccc(N2CCC3(COCCN(Cc4cccs4)C3)C2)nc1` (stereo not drawn) the INHIBITION was -7.28%. In the case of `Cc1cc2nc(SCC(=O)N3CCCC3)n(C(C)C)c(=O)c2[nH]1`, the INHIBITION is reported as -19.7%. `N#Cc1ccccc1CN1CCc2sccc2C1` was tested, and the INHIBITION was 60.4%. `Cc1ccc(-c2nc(CN3C[C@@H](C)NC[C@@H]3C)c(C)o2)s1` showed an INHIBITION of 50.4%. With `COc1cc2c(cc1CNCc1cccnc1OC)OC(C)C2` (stereo not drawn) the INHIBITION was 60.2%. `CC(C)CNC(=O)CNC(=O)NC(C)COc1ccccc1F` (stereo not drawn) showed an INHIBITION of -24.5%. Work on `COCCn1c2c(ccc1=O)CC(NCc1cnn(C)c1)CC2` (stereo not drawn) yielded an INHIBITION of 55.7%. Compound `O=C(NCc1noc(C2CCCO2)n1)c1cn2ccsc2n1` (stereo not drawn) has an INHIBITION of 25.9%. `N#Cc1ccnc(N2CCN(CC(O)c3ccccc3)CC2)c1` (stereo not drawn) gave an INHIBITION of -76.3%. Compound `CCNC(=O)c1ccc(NC(=O)N(C)Cc2cc(C)on2)c(C)c1` has an INHIBITION of 29.6%. `O=C(Cn1cccnc1=O)NC(Cc1ccsc1)c1nccs1` (stereo not drawn) gave an INHIBITION of 29.3%. `Cc1nccc(-c2cccc(NCC(=O)N3CCOC(C)C3)c2)n1` (stereo not drawn) gave an INHIBITION of 15.5%. In the case of `O=C(NS(=O)(=O)c1ccc(Cl)cc1F)c1cccc2c1OCCO2`, the INHIBITION is reported as 50%. For `Cc1ccc2cc(C3(O)CCN(C)CC3)ccc2n1`, the INHIBITION was -12.1%. `Cc1c(CN2CCc3nc4sccc4c(=O)n3CC2)cnn1C` showed an INHIBITION of -12.4%. Work on `NC1CCC(CN2CCCn3nc(CNC(=O)C4CCC4)cc3C2)CC1` (stereo not drawn) yielded an INHIBITION of 18.4%. `O=C(NC1CC1)[C@@H]1CCO[C@@H]2CCN(Cc3ccco3)C[C@H]21` showed an INHIBITION of 18.3%. Work on `CCNC(=O)CNC(=O)c1nc(C2CC2)n(-c2ccccc2Cl)n1` yielded an INHIBITION of -37.6%. In the case of `CCN(C)S(=O)(=O)NCC1CCCN(Cc2ccccc2F)C1` (stereo not drawn), the INHIBITION is reported as 1.74%. `CCCS(=O)(=O)N1C[C@@H](Oc2ncccc2F)[C@H]2OCCC[C@H]21` showed an INHIBITION of 30.3%. In the case of `COCCN1CCN(S(C)(=O)=O)Cc2ccc(C)nc21`, the INHIBITION is reported as 16.9%. `CCCn1cc(-c2ccnc(NC3CCc4ccccc4C3)n2)c(C)n1` (stereo not drawn) was tested, and the INHIBITION was 89.6%. Work on `CSCC(=O)Nc1nccn1Cc1ccc(Br)cc1` yielded an INHIBITION of 50.8%. With `COCCNC(=O)CN1CC=C(n2c(C)nc(=O)c3ccccc32)CC1` the INHIBITION was 6.33%. In the case of `CCN(CC)Cc1nc2c(o1)CN(C(=O)c1ccc3[nH]ccc3c1)C2`, the INHIBITION is reported as 0.804%. In the case of `N#Cc1ccc(CN2C(=O)c3ccccc3CS2(=O)=O)cc1`, the INHIBITION is reported as -9.35%. Compound `O=C(NCCCn1cccn1)c1nnc2ccccc2n1` has an INHIBITION of 37.9%. `COc1ccc(-n2ncc(C(C)NC3CCSCC3)c2C)cc1` (stereo not drawn) was tested, and the INHIBITION was 53.8%. With `CCCC(=O)N1CCC(c2cc[nH]n2)C1` (stereo not drawn) the INHIBITION was 17.4%. `CCOc1nnc(CN2CCN(CCOC)C(CC)C2)s1` (stereo not drawn) was tested, and the INHIBITION was 28.6%. For `O=C1COC2(CCN(C(=O)C3CC=CC3)CC2)CN1Cc1cccnc1`, the INHIBITION was -3.24%. `O=C1NCC2(CCCN(Cc3ccc(Cl)s3)C2)Oc2ccccc21` (stereo not drawn) was tested, and the INHIBITION was 43.7%. `Cc1csc([C@@H]2C[C@@H]3CCN(C(=O)c4ccnnc4)C[C@H]3O2)n1` gave an INHIBITION of -19%. With `CC(C)c1nnc(NC(=O)CCc2cc(F)ccc2F)[nH]1` the INHIBITION was 53.3%. Compound `CS(=O)(=O)NCCC(=O)N1CCN(S(=O)(=O)c2ccc(Br)cc2)CC1` has an INHIBITION of 11.8%. `O=C1NCCCc2[nH]c(C3CCN(C(=O)C4CC4)CC3)nc21` gave an INHIBITION of 10.4%. `c1cnn(C2CN(c3nc(-c4ccncc4)nc4c3CCC4)C2)c1` was tested, and the INHIBITION was 53.6%. Work on `OCc1ccc(CN(CCCn2ccnc2)Cc2cccnc2)o1` yielded an INHIBITION of 56%. Compound `CNC(=O)N1CCN(C(=O)N(C)C)CC2(CC(=O)N(C)C2)C1` (stereo not drawn) has an INHIBITION of 26.3%. For `Cn1cc(-c2cnc(N3CCOCC3)nc2)cc1C(=O)N1CCCC1`, the INHIBITION was -50.9%. Compound `COc1cc(CN)c(OC)c2c1OCO2` has an INHIBITION of -3.48%. `COCCN1CCO[C@@H]2CN(Cc3cc(OC)cc(OC)c3)C[C@@H]2C1` was tested, and the INHIBITION was 39.3%. `CC(O)CN1CCN(C(=O)c2ccc(N3CCCC3)nn2)CC1` (stereo not drawn) was tested, and the INHIBITION was -43.5%. In the case of `CCN1CCn2cc(CNC(=O)c3cnn(C)c3)nc2C1`, the INHIBITION is reported as -18.4%. Work on `COc1cccc(Cn2c(=O)n(C)c(=O)c3sccc32)c1` yielded an INHIBITION of 50.5%. Work on `O=C(NCc1ccnc(OCC2CC2)c1)C1Cc2ccccc2O1` (stereo not drawn) yielded an INHIBITION of -39.6%. `CCc1cc(N(C)Cc2[nH]nc3c2CCC3)nc(N2CCOCC2)n1` showed an INHIBITION of 51.1%. `CNC(=O)C(C)(C)NC(=O)c1cc(COc2ccccc2OC)[nH]n1` was tested, and the INHIBITION was 63.7%. For `C[C@H]1CN(C(=O)c2ccc[nH]2)C[C@@]12CCN(c1ccsc1)C2=O`, the INHIBITION was 18.3%. `COc1cc(N2CCCn3cnc(COC(C)C)c3C2)ncn1` gave an INHIBITION of 48.2%. `COCCOCCNC(=O)c1cccc(Cn2nc(C)cc2C)c1` gave an INHIBITION of 26.6%. For `CN(C)c1ncc(CN2CCCC(Nc3ccc4c(c3)OCCO4)C2)s1` (stereo not drawn), the INHIBITION was -0.217%. With `COCCC(=O)NC1CCN(CC2(c3cccc(F)c3)CCCC2)CC1` the INHIBITION was 12.3%. Work on `Cc1nc(CN2C(=O)C[C@@H]3[C@@H]2CCN3S(=O)(=O)C2CC2)cs1` yielded an INHIBITION of -64.1%. In the case of `Cc1nccc(N[C@H]2CN(CCC(=O)NC3CCCC3)C[C@@H]2C2CC2)n1`, the INHIBITION is reported as 26.5%. Compound `Cc1cccc(Oc2ccccc2CNC(=O)C2CCNC(=O)C2)c1` (stereo not drawn) has an INHIBITION of -33.7%. For `Cc1nc(NC2(CN3CCCCC3)CCCCC2)c2cnn(C)c2n1`, the INHIBITION was 40.5%. Compound `COCC1CN(Cc2ccccn2)Cc2cn(C)nc21` (stereo not drawn) has an INHIBITION of 45.1%. Work on `CCCc1noc(CS(=O)(=O)CC(=O)NC(C)CCC)n1` (stereo not drawn) yielded an INHIBITION of 58.3%. `C[C@@H]1CN(Cc2cc(C(F)(F)F)ccc2F)CC[C@@]1(O)C1CC1` showed an INHIBITION of -45%. `Cc1cccc(NC(=O)C2CCc3ccccc3N2)c1` (stereo not drawn) gave an INHIBITION of -71.7%. With `CC(C)[C@H]1COC(=O)N1CC(=O)N(C)CCCn1cccn1` the INHIBITION was 42.1%. `Cc1ccc(C(=O)N2CC[C@@H]3[C@H]2CCC(=O)N3c2ccccc2)o1` gave an INHIBITION of 31.8%. For `O=C(O)c1c(-c2cccnc2)ncc2c1CCN(Cc1ccccn1)C2`, the INHIBITION was -33.9%. `O=C1Nc2ccccc2C12CCCN(Cc1ccc3c(c1)OCCO3)C2` (stereo not drawn) showed an INHIBITION of 43.3%. In the case of `Cc1cccc(CO[C@@H]2CO[C@@]3(CCN(S(=O)(=O)N(C)C)C3)C2)n1`, the INHIBITION is reported as 63.5%. Work on `O=C(c1cnccn1)N1CCCC2(CCN(Cc3cccnc3)C2)C1` (stereo not drawn) yielded an INHIBITION of -19.5%. Compound `Cc1cc2c(=O)n3c(nc2s1)CCN(C(=O)c1scnc1C)CC3` has an INHIBITION of 40.9%. `CN(C)C[C@@H]1CN(C(=O)c2cc(-c3ccccc3)n[nH]2)C[C@@H]1CO` gave an INHIBITION of 43.9%. In the case of `CCc1nc(C)c(C(=O)NCCN2CCN(C(C)=O)CC2)s1`, the INHIBITION is reported as 22.3%. Work on `CCc1ccc(C2CC(=O)Nc3n[nH]cc32)o1` (stereo not drawn) yielded an INHIBITION of 26.9%. Compound `CC(C)N(Cc1ccccn1)C(=O)CCOc1cccc(F)c1` has an INHIBITION of -1.32%. With `Cn1cnc2c1CCN(Cc1csc(-c3ccccc3F)n1)C2` the INHIBITION was 70.7%. With `COC(=O)N1CCN(Cc2csc(-c3ncccn3)n2)CC1` the INHIBITION was -42.5%. Compound `COc1ccccc1-c1ncc(CN2CCC3(CCNCC3)CC2)cn1` has an INHIBITION of 25%. In the case of `O=C(c1ccc(-c2ccc(O)nc2)s1)N1CCCCCC1`, the INHIBITION is reported as -13.87%. In the case of `COC(=O)c1cccc(C(=O)N2CCN(c3ccc(OC)cc3)CC2)n1`, the INHIBITION is reported as 5.51%. Compound `Cc1noc(C2CCCCN2C(=O)NCc2ccco2)n1` (stereo not drawn) has an INHIBITION of 26.4%. Compound `O=C(Nc1ccccc1)[C@H]1C[C@H]2CN(S(=O)(=O)C3CC3)C[C@@H]1O2` has an INHIBITION of 30.3%. Work on `Cn1cc(C(=O)Nc2ccc(CC(=O)NCC(F)(F)F)cc2)nn1` yielded an INHIBITION of 50.5%. Work on `NC(=O)CS(=O)(=O)Cc1csc(-c2ccccc2)n1` yielded an INHIBITION of 46.6%. `Cc1nc2c(c(=O)[nH]1)CN(Cc1ccc3c(c1)CCCN3C)CC2` gave an INHIBITION of 30.5%. Work on `Cc1ccc(O[C@@H]2C[C@H]3CN(c4ncc(F)cn4)CCN3C2)cc1` yielded an INHIBITION of 79.2%. `CS(=O)(=O)N1CCCCCC1C1CCN(Cc2nc(C3CC3)no2)CC1` (stereo not drawn) was tested, and the INHIBITION was 29.1%. Work on `CC(C)c1nc(CCn2cncn2)n(-c2ccc3c(c2)OCCO3)n1` yielded an INHIBITION of 3.96%. `COc1cccc2c1ccn2CCNC(=O)C1CCC1` showed an INHIBITION of -46.8%. With `CN(C)CCN1C[C@@H]2CN(S(=O)(=O)c3cccs3)C[C@@H]2C1=O` the INHIBITION was -9.74%. `CN1CCN(C2CCN(CCOc3ccccc3F)CC2)C1=O` showed an INHIBITION of -22.9%. Compound `COCC(=O)NC1(c2cccc(C(F)(F)F)c2)CCC1` has an INHIBITION of 38.7%. Compound `CCN(CC(=O)N(C)C)C(=O)c1ccc(-c2nc(C)cs2)cc1` has an INHIBITION of 30.9%.
